Screening data: PubChem BioAssay, National Center for Advancing Translational Sciences (NCATS)
SMN2 splice up: qHTS Assay for Enhancers of SMN2 Splice Variant Expression. Potency, µM (series often up to 46.1 µM), for the others: at the highest dose activity change, positive = activation, usual class: activators. AID 1458, 2008. actives 2.8% (n = 210,000). HEK293 SMN2-luciferase splicing reporter, luminescence, 30-36 h; also: % of control where 0% means no effect; nearly all actives have a fitted effect of over 55% in size
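qHTS luciferase splicing reporter: luminescence rises when SMN2 exon 7 is included in transfected HEK293 cells. Compound exposure lasted 30-36 h at 37C, with 4.5 mM final sodium butyrate as control, followed by a ONE-Glo read.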
NPC1 promoter act: qHTS Assay for NPC1 Promoter Activators. Huh7 NPC1 promoter luciferase reporter, 24 h. Potency, µM (series often up to 9.22 µM), without a hit: top-dose activation, most hits filed as activators. actives 2.4% (n = 320,000). AID 485313, 2010; also: % of control where 0% means no effect; nearly all actives have a fitted effect of over 60% in size
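Stable NPC1-promoter luciferase Huh7 line; cpd (DMSO) 24 h, 37 °C, 5% CO2; Amplite luciferase reagent 10 min RT; luminescence readout. qHTS format.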
ELG1 genotox: qHTS screen for small molecules that induce genotoxicity in human embryonic kidney (HEK293T) cells expressing luciferase-tagged ELG1; Potency, µM (doses to about 46 µM), inactives show at the highest dose activity change, positive = activation, hits mostly activators; AID 504466, 2011; actives 1.3% (n = 330,000); HEK293T ELG1-luciferase reporter, luminescence, 16 h; also: % of control where 0% means no effect; nearly all actives have a fitted effect of over 60% in size
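ELG1-luciferase HEK293T cells, 2,000/well; compound pinned in; 16 hr, 37 °C, 5% CO2; ONE-Glo, 30 min RT; luminescence on CCD imager.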
Rab9 promoter act: qHTS Assay for Rab9 Promoter Activators | Huh7 Rab9 promoter-luciferase reporter, luminescence, 24 h | Potency, µM (titrated, usually from 9.22 µM), inactives show top-dose activation, negative = inhibition, most hits filed as activators | actives 2.8% (n = 320,000) | AID 485297, 2010; also: % of control where 0% means no effect; nearly all actives have a fitted effect of over 60% in size
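Promoter activation is measured as luciferase luminescence in Huh7 cells stably transfected with a Rab9 promoter–luciferase construct, following 24 h compound exposure at 37 °C and 10 min reagent incubation at ambient temperature.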
FLuc counter: qHTS profiling assay for firefly luciferase inhibitor/activator using purifed enzyme and Km concentrations of substrates (counterscreen for miR-21 project); actives 6.9% (n = 360,000); purified FLuc, Km substrates, luminescence inhibition; AID 588342, 2011; Potency, µM (series often up to 57.5 µM), for inactives: at the top dose activity change, negative = inhibition, most hits filed as inhibitors;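 also: plate controls were vehicle for no effect and reference inhibitor for full effect; nearly all actives have a fitted effect of over 55% in size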
Target sequence (P08659 whole entry, looked up): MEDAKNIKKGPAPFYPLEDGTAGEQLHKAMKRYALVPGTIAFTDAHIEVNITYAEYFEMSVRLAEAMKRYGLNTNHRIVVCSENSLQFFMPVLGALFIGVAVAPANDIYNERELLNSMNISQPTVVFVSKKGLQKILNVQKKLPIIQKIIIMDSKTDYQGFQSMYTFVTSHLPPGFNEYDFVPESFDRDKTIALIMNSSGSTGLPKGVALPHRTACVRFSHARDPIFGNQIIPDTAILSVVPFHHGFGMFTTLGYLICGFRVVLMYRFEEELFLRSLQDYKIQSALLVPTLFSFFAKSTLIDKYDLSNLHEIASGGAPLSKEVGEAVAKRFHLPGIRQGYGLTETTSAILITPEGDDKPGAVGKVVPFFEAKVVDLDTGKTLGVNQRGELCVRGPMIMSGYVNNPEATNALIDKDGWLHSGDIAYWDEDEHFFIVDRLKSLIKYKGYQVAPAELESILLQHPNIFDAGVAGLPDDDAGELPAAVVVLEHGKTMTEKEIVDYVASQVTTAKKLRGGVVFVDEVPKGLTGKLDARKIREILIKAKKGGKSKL
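Purified P. pyralis luciferase, 10 nM final, with Km-level 10 uM D-luciferin and 10 uM ATP in 50 mM Tris acetate pH 7.5, 10 mM Mg acetate, 0.01% Tween-20, 0.05% BSA; 6-point qHTS titration about 60 µM downward; luminescence read.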
Luc counter: Counterscreen for Luciferase (Kinase-Glo TM) Inhibition; Kinase-Glo luciferase, ATP luminescence, 8 min; actives 0.28% (n = 200,000); Luciferin 4-monooxygenase (Photuris pensylvanica), Q27757; Potency, µM (top dose mostly 38.3 µM), for inactives: at the top dose activity change, negative = inhibition, usual class: inhibitors; AID 1379, 2008; also: % is scaled to controls: 0 for no effect and ±100 for the full control effect; nearly all actives have a fitted effect of over 60% in size
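Inhibition of Kinase-Glo luciferase light generation was assessed at 10 uM ATP in pH 7.2 imidazole buffer, with luminescence measured after eight minutes at ambient temperature.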
Starred values were filed as active, the others as inactive; ? = inconclusive; / = no result given; [ ] = another dose, or the depositor's remark. An excerpt weighted towards active compounds, which were near 7.4% of everything screened. Calls follow the shape of the dose curve; as a rule, active = well fitted curve in the direction sought with a large enough effect; inconclusive = small, poorly fitted or top-dose-only effect, or another doubt; inactive = no such curve, though single readings can be large; an effect the other way counts as inactive or inconclusive. Potency is read from the fitted curve at half-maximal effect.

SMILES	SMN2 splice up	NPC1 promoter act	ELG1 genotox	Rab9 promoter act	FLuc counter	Luc counter
Cc1ccc(N=C2NC(=O)/C(=C/C=C/c3ccco3)S2)cc1	?	2%	9%	-2%	?	0%
Nc1nonc1-n1nnc(C(=O)N/N=C/c2cccnc2)c1-c1cccs1	/	-12%	-8%	-5%	?	/
O=C(c1ccc(F)cc1)n1nc(-c2ccccc2)nc1NCc1ccco1	17%	/	/	/	0%	/
C/C(=N\OC(=O)c1ccc(F)cc1)c1nccs1	-6%	-4%	-1%	3%	0.67µM*	-26%
CC(=O)Nc1cccc(-c2csc(NCc3ccccc3)n2)c1	/	-3%	2%	-3%	21µM*	0%
Cc1ccc(C(=O)Nc2cc3c(oc2=O)CCCC3=O)cc1	27%	?	?	?	21µM*	-4%
O=[N+]([O-])c1cc(-c2nc(-c3ccccn3)no2)ccc1NCc1ccccc1	/	/	/	/	-18%	/
O=C(/C=C/c1cccs1)Nc1ccc(S(=O)(=O)Nc2ncccn2)cc1	/	-9%	0%	-6%	-13%	/
O=C(/C=C/c1ccco1)Nc1ccccc1C(=O)Nc1cccc(C(=O)O)c1	/	2%	4%	1%	3µM*	/
N=C1/C(=C\c2ccc(SCc3ccccc3)o2)C(=O)N=C2SC=NN12	8%	-6%	3%	-4%	13µM*	3%
CCOC(=O)C1=C(C)C(c2ccccc2OC)NC(=S)N1 (stereo not drawn)	-8%	-1%	-3%	-5%	2%	3%
Nc1ncnc(Nc2ccccc2)n1	/	3%	2%	-2%	-13%	/
Cc1cc(C(=O)N2CC(C)CC(C)C2)c(C)o1 (stereo not drawn)	/	-3%	0%	-3%	2%	/
COc1cccc(NC(=O)c2ccc3nc(C)sc3c2)c1	/	1.6µM*	23µM*	1.1µM*	11µM*	/
CN(C)c1ccc(C=Nc2ccccc2C(N)=O)cc1	13µM*	3.2µM*	10µM*	0.79µM*	1.5µM*	-21%
CC(/C=C/c1ccc2c(c1)OCO2)=N/NC(=O)C1COc2ccccc2O1 (stereo not drawn)	-15%	-3%	-2%	-7%	-10%	2%
O=C(Nc1ccc2c(c1)CCC2)C1CCCN(c2ncccn2)C1 (stereo not drawn)	13µM*	4µM*	?	?	5.4µM*	-4%
C=CCn1c(SCc2ccc(C(=O)Nc3nccs3)cc2)nnc1-c1ccc(C)c(Cl)c1	-97%	1%	-14%	-1%	11µM*	-3%
COCCCNC(=O)c1cc2n(n1)CCCN(Cc1ccc(C)cc1)C2=O	/	/	/	/	-1%	/
Cc1cc(/C=N\O)c(C)n1-c1ccncc1	17%	-2%	2%	3%	0%	-1%
COc1cccc(/C=C2\N=C(C3CCCCC3)OC2=O)c1OC	-14%	0%	3%	1%	15µM*	-1%
S=C1NC[C@H](CC2CCCCC2)N1CCCCC1CCCCC1	/	-4%	-5%	1%	-1%	/
O=C(CCN1CCOCC1)Nc1ccc(F)cc1F	-3%[9.22 µM]	/	/	/	/	-4%[7.66 µM]
O=C(O)c1ccc(NC(=O)c2cccc(NC(=O)c3cccs3)c2)cc1	/	1%	0%	15%	?	/
CCc1cc(C(=O)Nc2ccc(OC)nc2)sc1C	/	13%	9%	-34%	21µM*	/
Fc1ccc(-c2csc(N3CCOCC3)n2)cc1	/	4µM*	13%	2.5µM*	21µM*	/
COc1ccc(/C=C2\SC(N3CCCCC3)=NC2=O)cc1	/	?	10%	?	11µM*	/
CC(NC(=O)c1cccc(NC(=O)c2nsc3ccccc23)c1)c1ccccc1 (stereo not drawn)	/	/	/	/	3.8µM*	/
